This passage reports inhibition results from ChEMBL document CHEMBL1961873, “Compounds: GSK PKIS; Assays: Nanosyn kinase panel” (2012).

In assay [1] the target is T1, Serine/threonine-protein kinase TBK1 (Homo sapiens) (UniProt Q9UHD2).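 Note: values are mean inhibition of TBK1, screened as part of the GSK published kinase inhibitor set.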
T1 sequence (whole entry): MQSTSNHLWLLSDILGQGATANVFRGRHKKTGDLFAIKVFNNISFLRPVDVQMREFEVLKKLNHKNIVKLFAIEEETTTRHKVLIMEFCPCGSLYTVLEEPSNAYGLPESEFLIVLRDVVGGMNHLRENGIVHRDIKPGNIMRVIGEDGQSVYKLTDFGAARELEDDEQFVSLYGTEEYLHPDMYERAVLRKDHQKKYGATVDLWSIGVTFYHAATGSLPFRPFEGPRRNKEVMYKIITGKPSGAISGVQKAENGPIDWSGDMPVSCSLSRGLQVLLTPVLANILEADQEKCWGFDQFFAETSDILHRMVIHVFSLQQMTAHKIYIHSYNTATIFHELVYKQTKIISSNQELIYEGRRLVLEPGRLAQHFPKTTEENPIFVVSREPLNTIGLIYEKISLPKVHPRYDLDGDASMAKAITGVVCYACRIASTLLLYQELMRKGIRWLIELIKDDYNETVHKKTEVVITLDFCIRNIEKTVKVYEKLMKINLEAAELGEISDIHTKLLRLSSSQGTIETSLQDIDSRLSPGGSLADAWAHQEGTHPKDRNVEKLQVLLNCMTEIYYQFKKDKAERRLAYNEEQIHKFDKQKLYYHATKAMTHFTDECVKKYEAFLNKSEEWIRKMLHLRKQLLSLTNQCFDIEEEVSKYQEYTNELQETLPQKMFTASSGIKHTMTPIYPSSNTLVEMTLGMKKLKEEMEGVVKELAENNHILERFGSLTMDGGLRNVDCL
The conditions noted are these: at 1 µM.

The target of assay [2] is T2, Testis-specific serine/threonine-protein kinase 1 (Homo sapiens) (UniProt Q9BXA7).
T2 sequence (whole entry): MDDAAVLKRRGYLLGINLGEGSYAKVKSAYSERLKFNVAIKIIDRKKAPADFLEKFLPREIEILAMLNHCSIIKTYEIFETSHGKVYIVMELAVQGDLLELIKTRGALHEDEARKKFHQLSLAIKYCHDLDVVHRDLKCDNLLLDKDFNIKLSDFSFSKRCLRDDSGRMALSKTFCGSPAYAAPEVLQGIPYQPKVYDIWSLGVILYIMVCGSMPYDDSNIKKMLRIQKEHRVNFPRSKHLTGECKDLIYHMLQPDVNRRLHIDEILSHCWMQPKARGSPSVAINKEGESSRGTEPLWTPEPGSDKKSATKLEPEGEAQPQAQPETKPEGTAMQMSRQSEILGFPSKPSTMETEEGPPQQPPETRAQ
The settings on record: at 0.1 µM.

Assay [3] addresses T2, Testis-specific serine/threonine-protein kinase 1 (Homo sapiens). The settings on record: at 1 µM.
In assay [4] the target is T3, Testis-specific serine/threonine-protein kinase 2 (Homo sapiens) (UniProt Q96PF2).
T3 sequence (whole entry): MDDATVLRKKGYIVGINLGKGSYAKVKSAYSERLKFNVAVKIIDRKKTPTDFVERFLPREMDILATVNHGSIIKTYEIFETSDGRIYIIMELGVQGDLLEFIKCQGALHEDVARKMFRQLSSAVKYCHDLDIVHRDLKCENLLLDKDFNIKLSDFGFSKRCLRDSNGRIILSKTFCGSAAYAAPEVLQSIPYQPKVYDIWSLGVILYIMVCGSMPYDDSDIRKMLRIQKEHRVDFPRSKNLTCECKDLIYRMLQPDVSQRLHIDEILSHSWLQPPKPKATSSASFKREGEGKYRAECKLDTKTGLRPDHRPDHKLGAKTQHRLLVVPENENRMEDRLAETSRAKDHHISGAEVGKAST
The conditions noted are these: at 0.1 µM.

In assay [5] the target is T3, Testis-specific serine/threonine-protein kinase 2 (Homo sapiens). The settings on record: at 1 µM.
Assay [6] concerns the target Casein kinase I isoform alpha (Homo sapiens) (UniProt P48729). The settings on record: at 0.1 µM.
For assay [7] the target is unchanged. The conditions noted are these: at 1 µM.
Assay [8] deals with Casein kinase I isoform gamma-1 (Homo sapiens) (UniProt Q9HCP0). The settings on record: at 0.1 µM.
Assay [9] has the same target. The settings on record: at 1 µM.
For assay [10], the target named is Casein kinase I isoform gamma-2 (Homo sapiens) (UniProt P78368). The conditions noted are these: at 0.1 µM.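 Note: values are mean inhibition figures reported as part of the GSK PKIS dataset.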
Chain of Casein kinase I isoform gamma-2 (Homo sapiens) (P78368 whole entry, looked up, canonical isoform): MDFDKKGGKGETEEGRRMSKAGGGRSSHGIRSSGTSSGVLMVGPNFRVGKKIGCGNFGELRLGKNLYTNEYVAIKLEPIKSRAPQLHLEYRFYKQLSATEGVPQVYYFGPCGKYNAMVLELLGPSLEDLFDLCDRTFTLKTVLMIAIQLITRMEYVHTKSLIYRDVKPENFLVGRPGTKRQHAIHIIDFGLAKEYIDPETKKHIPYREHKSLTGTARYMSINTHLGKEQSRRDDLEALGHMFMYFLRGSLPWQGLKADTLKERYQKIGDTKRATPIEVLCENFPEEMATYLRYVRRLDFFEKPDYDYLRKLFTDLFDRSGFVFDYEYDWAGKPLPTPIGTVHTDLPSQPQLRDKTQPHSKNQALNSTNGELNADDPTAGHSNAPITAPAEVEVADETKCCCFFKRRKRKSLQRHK

Chain of Casein kinase I isoform alpha (Homo sapiens) (P48729 2-337 limits assumed): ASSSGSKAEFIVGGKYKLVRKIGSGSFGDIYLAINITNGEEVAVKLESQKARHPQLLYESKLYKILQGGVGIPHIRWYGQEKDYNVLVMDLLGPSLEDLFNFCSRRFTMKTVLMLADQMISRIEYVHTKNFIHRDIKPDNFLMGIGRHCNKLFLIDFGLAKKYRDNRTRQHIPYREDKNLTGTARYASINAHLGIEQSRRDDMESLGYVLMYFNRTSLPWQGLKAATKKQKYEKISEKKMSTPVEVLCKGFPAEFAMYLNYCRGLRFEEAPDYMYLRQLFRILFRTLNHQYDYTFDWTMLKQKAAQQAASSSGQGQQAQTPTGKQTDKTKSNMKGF
Chain of Casein kinase I isoform gamma-1 (Homo sapiens) (Q9HCP0 whole entry, looked up, canonical isoform): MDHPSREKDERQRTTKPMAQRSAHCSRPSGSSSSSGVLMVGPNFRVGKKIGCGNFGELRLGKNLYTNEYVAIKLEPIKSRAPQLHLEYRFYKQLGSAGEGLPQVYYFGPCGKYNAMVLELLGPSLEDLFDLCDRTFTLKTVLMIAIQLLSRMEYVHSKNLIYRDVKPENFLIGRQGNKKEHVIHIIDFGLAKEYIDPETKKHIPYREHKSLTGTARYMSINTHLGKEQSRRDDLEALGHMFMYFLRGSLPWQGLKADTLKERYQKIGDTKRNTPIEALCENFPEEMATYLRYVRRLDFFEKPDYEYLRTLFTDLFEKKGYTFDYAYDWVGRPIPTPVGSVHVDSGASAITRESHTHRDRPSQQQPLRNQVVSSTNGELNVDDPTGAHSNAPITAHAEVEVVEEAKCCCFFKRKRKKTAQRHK

`CC1=C(C(=O)Nc2ccc3[nH]ncc3c2)C(c2ccc3ccccc3c2)CC(=O)N1` (centres undefined): the inhibition (commonly the change of the read-out against control, counted positive when it falls) is 4.09% in assay [1]; 1.35% in assay [2]; 1.04% in assay [3]; 1.35% in [4]; 0.44% in assay [5]; 1.57% in assay [6]. For the same molecule, the inhibition in assay [7] came out at 3.29%; in [8], 1.69%; in [9], 3.15%; in assay [10], 1.16%.
Consider `COc1cc2ncn(-c3cc(OCc4ccccc4Cl)c(C(N)=O)s3)c2cc1OC`, for which the inhibition in assay [1] is 28.7%; in assay [2], 1.82%; in assay [3], 4.67%; in assay [4], 0.7%; in assay [5], 1.63%; in assay [6], 1.79%. Further, the inhibition in assay [7] is 0.67%; in assay [8] it was 0.19%; in assay [9], 1.8%; in [10] it was -0.04%.
`CC(=O)Nc1cccc(C#Cc2cncnc2Nc2ccc(OCc3cccc(F)c3)c(Cl)c2)n1`: the inhibition in assay [1] is -0.27%; in [2], 2.3%; in [3], 4.75%; in assay [4], 0.15%; in [5], 5.54%; in assay [6], 0.01%. The inhibition in assay [7] was -1.03%; in assay [8], -1.49%; in [9], -2.35%; in [10] it was -0.28%.
In the case of `CCn1c(-c2nonc2N)nc2cncc(C(=O)N3CCNCC3)c21`, the inhibition amounted to 5.51% in assay [1]; 4.82% in assay [2]; 5.83% in assay [3]; 2.4% in assay [4]; 3.03% in assay [5]; 6.74% in [6]. For the same molecule, the inhibition was 9.8% in [7], 5.02% in assay [8], 6.64% in assay [9] and 4.43% in assay [10].
In the case of `COc1cc2ncn(-c3cc(O[C@@H](C)c4ccccc4Cl)c(C(N)=O)s3)c2cc1OC`, the inhibition in assay [1] was found to be 27%; in assay [2], 3.02%; in assay [3], 5.73%; in assay [4], 1.37%; in assay [5], 1.24%; in assay [6], 4.77%. For the same molecule, the inhibition in [7] was determined as 4.44%; in assay [8], 4.61%; in [9], 5.05%; in [10], 4.07%.
`NS(=O)(=O)c1ccc(N/N=C2\C(=O)Nc3ccc(C(=O)NCCc4c[nH]cn4)cc32)cc1`: the inhibition was found to be 26.8% in assay [1]; 6.64% in assay [2]; 11.2% in [3]; 3.37% in [4]; 1.67% in assay [5]; 9.71% in assay [6]. For the same molecule, the inhibition is 8.41% in [7], 4.44% in [8], 9.85% in assay [9] and 3.01% in [10].
`CCn1c(-c2nonc2N)nc2c(C#CC(C)(C)O)nc(CN3CCCC3)cc21`: the inhibition was 9.67% in assay [1]; 0.35% in assay [2]; 9.75% in assay [3]; -1.26% in assay [4]; -0.69% in [5]; -1.27% in assay [6]. Besides, the inhibition in assay [7] was -0.92%; in assay [8], -0.23%; in assay [9] it was 0.92%; in assay [10], -0.27%.
As to `O=C1NC(=O)C(c2cccc(Cl)c2)=C1Nc1ccc(O)c(Cl)c1`, the inhibition in assay [1] was 23.9%; in [2] it was 1.11%; in assay [3], 1.63%; in [4], -0.57%; in assay [5], 0.16%; in [6] it was 1.72%. Besides, the inhibition in assay [7] came to 9.44%; in assay [8], 0.2%; in assay [9], 1.3%; in assay [10] it was 0.09%.
`NS(=O)(=O)c1cccc(-c2ccc3c(NC(=O)C4CC4)n[nH]c3c2)c1`: the inhibition in assay [1] is 0.44%; in assay [2] it was -0.2%; in assay [3] it was -0.47%; in [4], -0.61%; in [5] it was -0.16%; in [6] it was 4.11%. Besides, the inhibition is 4.53% in [7], -0.89% in assay [8], 0.05% in [9] and -0.75% in assay [10].
In the case of `COc1cc2ncn(-c3cc(OCc4ccccc4C(F)(F)F)c(C(N)=O)s3)c2cc1OC`, the inhibition in [1] was determined as 13.6%; in [2] it was 2.93%; in assay [3], 6.32%; in [4], 2.18%; in [5], 2.55%; in [6], 1.38%. For the same molecule, the inhibition was found to be 3.61% in assay [7], 0.9% in assay [8] and 2.06% in assay [9].
Consider `CN(C)c1cc2c(Nc3ccc4nc(Cc5ccccc5)[nH]c4c3)ncnc2cn1`, for which the inhibition in [1] turned out to be 4.24%; in assay [2] it was 5.14%; in [3], 5.29%; in [4], 4.42%; in assay [5], 3.59%; in assay [6], 3.65%. For the same molecule, the inhibition turned out to be 6.31% in assay [7], 4.21% in assay [8], 5.5% in assay [9] and 3.69% in assay [10].
With `COc1ccc(-c2nn3ncccc3c2-c2ccnc(Nc3ccc(Cl)c(C(F)(F)F)c3)n2)cc1`, the inhibition in [1] is 2.16%; in [2], 2.65%; in assay [3] it was 4.89%; in [4] it was 2.27%; in assay [5], 5.15%; in assay [6], -4.74%. Also, the inhibition in assay [7] was 0.96%; in assay [8], 1.89%; in [9], 2.18%; in [10], 1.23%.
As to `Nc1ncnc2occ(-c3ccc(NC(=O)Nc4cc(C(F)(F)F)cc(C(F)(F)F)c4)cc3)c12`, the inhibition was 3.1% in [1]; -0.4% in assay [2]; -1.46% in assay [3]; 1.06% in assay [4]; -2.08% in assay [5]; -0.62% in assay [6]. Further, the inhibition in assay [7] is 1.87%; in assay [8], 1.49%; in assay [9], 2.74%; in assay [10], 0.5%.
Consider `Cn1cc(C=C2C(=O)Nc3cccnc32)c2ccccc21`, for which the inhibition in assay [1] was 10.2%; in assay [2], 1.87%; in assay [3], 1.12%; in assay [4] it was -0.65%; in [5], -0.52%; in [6] it was 3.21%. Besides, the inhibition in assay [7] was found to be 14.3%; in assay [8], 2.59%; in assay [9], 4.56%; in assay [10] it was 1.76%.
For `CCCN1CCC=C(c2ccc(Nc3nc(Nc4ccccc4C(N)=O)c4cc[nH]c4n3)c(C)c2)C1`, the inhibition in assay [1] was found to be 9.03%; in [2], 29.9%; in [3], 76.7%; in assay [4] it was 7.28%; in [5], 37.6%; in assay [6], 8.97%. Further, the inhibition in assay [7] was found to be 47.6%; in assay [8], 22.5%; in [9] it was 59.8%; in [10], 31.1%.
For the molecule `O=C1NC(=O)C(c2ccc(Cl)cc2)=C1Nc1ccc(Cl)c(C(=O)O)c1`, the inhibition in [1] was 0.78%; in assay [2], -1.77%; in assay [3], -3.14%; in [4] it was -1.44%; in [5] it was -2.14%; in [6], 0.85%. Also, the inhibition was -1.03% in assay [7], -1.57% in [8], -2.04% in [9] and -1.56% in [10].
Consider `NC(=O)c1ccc(-c2nc(-c3ccccn3)c(-c3ccc4c(c3)OCO4)[nH]2)cc1`, for which the inhibition was 2.25% in assay [1]; 2.68% in [2]; 0.88% in assay [3]; 1.76% in [4]; 0.84% in [5]; 13.1% in assay [6]. Further, the inhibition in assay [7] worked out at 48.5%; in [8], 1.97%; in assay [9], 4.22%; in [10], 1.5%.
